Hits are enriched below; roughly 6.5% of the tested compounds scored in any of these assays.
FMDV inh = antivirals against foot and mouth disease virus. 1.2% of 410,000 active. FMDV antiviral cell-based qHTS. Potency, µM (series often up to 57.9 µM), without a hit: at the highest dose activity change, negative = inhibition, usual class: inhibitors. AID 1159524; calls by dose curve; tested in HEK293T cells; further: read-out not given here; potency means the concentration at half of the fitted maximal effect; nearly all actives have a fitted effect of over 45% in size
HCMV antiviral = inhibitors of human cytomegalovirus; activity change, negative = inhibition, % at 57.5 µM; 4.5% of 410,000 active; AID 1259415; HFF cells, HCMV-luciferase reporter, 72 h; stronger effect = lower value; in the data active means activity change below about -60%; inconclusive means no clear call, values can overlap the other calls; inactive means above about -39%
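Two compound doses tested in HFFs infected with HCMV-luciferase, MOI 1 PFU/cell, 72 h at 37C. Lysate luminescence read with OneGlo; data normalized against buffer-only and 10uM Salinomycin inhibitor controls.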
Vaccinia Venus = vaccinia inhibition (Venus reporter) | Potency, µM (titrated, usually from 36.5 µM), without a hit: at the top dose activity change, negative = inhibition, most hits filed as inhibitors | Vaccinia virus Venus reporter expression, fluorescence | 0.46% of 330,000 active; calls by dose curve; tested in A549 cells; further: potency means the concentration at half of the fitted maximal effect; nearly all actives have a fitted effect of over 30% in size
Vaccinia mCherry = vaccinia inhibition (mCherry reporter); Vaccinia virus mCherry reporter infection, fluorescence; 0.63% of 310,000 active; Potency, µM (highest dose often 36.5 µM), inactives show top-dose activity change, negative = inhibition, usual class: inhibitors; calls by dose curve; tested in A549 cells; further: potency means the concentration at half of the fitted maximal effect; nearly all actives have a fitted effect of over 35% in size
Marburg entry inh = inhibitors of Marburg virus binding or cell entry. Marburg virus pseudotyped entry inhibition, cell reporter. 1.8% of 300,000 active. AID 540276. Potency, µM (top dose mostly 37.8 µM), inactives show at the highest dose activity change, negative = inhibition, most hits filed as inhibitors; calls by dose curve; tested in HEK293 cells; further: potency means the concentration at half of the fitted maximal effect
LASV entry inh = inhibitors of Lassa virus binding or cell entry; Lassa virus pseudotype entry inhibition, cell reporter; Potency, µM (top dose mostly 37.9 µM), for inactives: top-dose activity change, negative = inhibition, actives largely listed as inhibitors; 1.2% of 300,000 active; calls by dose curve; tested in HEK293 cells; further: potency means the concentration at half of the fitted maximal effect; nearly all actives have a fitted effect of over 50% in size
* marks the source's active call; other numbers are inactive results; ! = a repeat was not active; [ ] = dose if it differs, or a comment. On the % scale 0 is the no-effect control and ±100 the full control effect.

For CCC(C)(C)NC(=O)C(c1cccc(OC)c1OC)N(C(=O)CCC(=O)Nc1cc(C)on1)C(C)C (stereo not given) the results were FMDV inh -15.7%, HCMV antiviral -78.9*, Vaccinia Venus -12.4%, Vaccinia mCherry -1.3%, Marburg entry inh 15.9%[46.1 µM] and LASV entry inh 3.9%.
CCCn1c(N)c(C(=O)CN(C)CC(=O)Nc2cccc(F)c2)c(=O)[nH]c1=O was read as FMDV inh -24.7% and HCMV antiviral -1.7.
Screening S=C(Nc1ccccn1)c1ccccn1 returned FMDV inh 0.0%, HCMV antiviral -81.9*, Vaccinia Venus inconclusive, Vaccinia mCherry inconclusive, Marburg entry inh inconclusive and LASV entry inh inconclusive.
For Cc1ccc2[nH]c(C)c([N+](=O)[O-])c2c1 the results were HCMV antiviral -29.9.
`COc1ccccc1CN(C)C(=O)c1cc(C)nc2ccccc12` gave FMDV inh -1.1%, HCMV antiviral -14.9, Vaccinia Venus -6.2%, Vaccinia mCherry -10.7%, Marburg entry inh 11.2µM* and LASV entry inh -1.0%[46.1 µM].
Screening CC1CCCCN1C(=O)Cn1cc(C=C2C(=O)N(C)C(=O)N(C)C2=O)c2ccccc21 (stereo not given) returned FMDV inh -27.8%, HCMV antiviral -62.5*, Vaccinia Venus -9.6%, Vaccinia mCherry inactive, Marburg entry inh -13.7% and LASV entry inh -3.5%.
C[C@@H]1CN([C@@H](C)CO)C(=O)Cc2cc(NC(=O)Nc3ccc(C(F)(F)F)cc3)ccc2O[C@@H]1CN(C)S(=O)(=O)c1ccc(Cl)cc1 was read as FMDV inh inconclusive, HCMV antiviral -29.0, Vaccinia Venus 11.2µM* and Vaccinia mCherry inconclusive.
`COc1ccc(OC)c(Nc2nc(NCc3ccco3)c3ccccc3n2)c1` gave FMDV inh inconclusive, HCMV antiviral inconclusive, Vaccinia Venus -23.3%, Vaccinia mCherry -22.5%, Marburg entry inh 12.6µM* and LASV entry inh -9.2%[46.1 µM].
Screening COc1cccc(/C=N/Nc2nc(Nc3ccc([N+](=O)[O-])cc3)nc(N3CCCC3)n2)c1O returned FMDV inh -7.1%, HCMV antiviral inconclusive, Vaccinia Venus -27.9%, Vaccinia mCherry 3.98µM*, Marburg entry inh 2µM* and LASV entry inh inconclusive.
CCc1c(-c2ccccc2F)ncn1Cc1cccc(-c2ccccc2)c1 was read as FMDV inh inconclusive, HCMV antiviral -71.5*, Vaccinia Venus inconclusive and Vaccinia mCherry inconclusive.
COc1cc(C2CC(=O)N(Cc3ccc(F)cc3)c3ccccc3S2)cc(OC)c1OC (stereo not given) was read as FMDV inh 14.1µM*, HCMV antiviral -82.2*, Vaccinia Venus -23.4%, Vaccinia mCherry -27.4% and Marburg entry inh inconclusive.
`COc1ccc(-c2nc3scc(CCNS(=O)(=O)c4ccc5c(c4)OCCO5)n3n2)cc1OC` gave FMDV inh 10.9%, HCMV antiviral -9.6, Vaccinia Venus -5.7%, Vaccinia mCherry -11.0% and LASV entry inh 12.1%[46.1 µM].
For O=C1C(=C(I)I)c2ccccc2-c2ccccc21 the results were FMDV inh 17.8µM*, HCMV antiviral -100.1*, Vaccinia Venus inconclusive, Vaccinia mCherry inconclusive, Marburg entry inh inconclusive and LASV entry inh inconclusive.
Screening O=C(O)CCC/C=C\C[C@@H]1[C@@H](/C=C/[C@H](O)C2Cc3ccccc3C2)[C@@H](F)C[C@@H]1O returned Marburg entry inh -8.8% and LASV entry inh inconclusive.
For CCN1C(=O)NC(c2ccco2)C(C(C)=O)=C1C (stereo not given) the results were Marburg entry inh 25.6%[14.2 µM].
`Fc1ccc(CSc2ccc3nnc(-c4cccnc4)n3n2)cc1` gave FMDV inh inconclusive, HCMV antiviral 22.1, Vaccinia Venus -18.8%, Vaccinia mCherry -2.6%, Marburg entry inh -20.4%[46.1 µM] and LASV entry inh 12.6µM*.
Screening Cc1nn(CCC(=O)NCCc2ccccc2Cl)c(=O)c2nn(-c3ccccc3)c(C)c12 returned FMDV inh -13.7% and HCMV antiviral -61.6*.
For Cc1nn(Cc2ccccc2Cl)c(C)c1C(=O)Nc1nnc(C2CC2)s1 the results were FMDV inh -14.4%, HCMV antiviral -89.8*, Vaccinia Venus -12.6%, Vaccinia mCherry inconclusive, Marburg entry inh 0.891µM* and LASV entry inh inconclusive.
Screening CC(=O)c1ccc(OCCCC(=O)NC2CCCc3ccccc32)cc1 (stereo not given) returned FMDV inh -1.3%, HCMV antiviral -85.8*, Vaccinia Venus -12.6%, Vaccinia mCherry inactive, Marburg entry inh 7.1% and LASV entry inh 26.4%.
`CCOc1nc(C#N)nc(N2CCOCC2)n1` gave Vaccinia Venus -8.4% and Vaccinia mCherry 41.8%.
For CN1OC[C@@H]2CN3C(=O)N(c4cccc5ccccc45)c4ccccc4[C@@H]3C[C@@H]21 the results were FMDV inh -15.1%, HCMV antiviral -101.7*, Vaccinia Venus -0.7% and Vaccinia mCherry inactive.
For COc1ccc(CN2CC[C@H]3C=CC[C@@H](C(=O)NC4CCCCC4)[C@H]3C2=O)cc1OC the results were Vaccinia Venus -17.7% and Vaccinia mCherry inactive.
Screening O=C1CC2OCC=C3CN4CCC56c7ccccc7N1C5C2C3CC46 (stereo not given) returned FMDV inh -15.9%.
C=CCc1ccccc1OCC(O)CNC1CCCC1 (stereo not given) was read as FMDV inh -3.8% and HCMV antiviral 0.0.
O=C(Nc1ccc2c(c1)OCO2)c1ccc(Br)c(S(=O)(=O)N2CCCC2)c1 was read as FMDV inh inconclusive, HCMV antiviral -34.7, Vaccinia Venus -23.8%, Vaccinia mCherry inconclusive, Marburg entry inh inconclusive and LASV entry inh inconclusive.
Screening Cc1cccc(-c2nnc3n2N=C(c2ccccc2)CS3)c1 returned FMDV inh -14.4%, HCMV antiviral inconclusive, Marburg entry inh -21.5% and LASV entry inh -23.6%.
For Cn1c(=O)c2cc(NC(=O)NCCc3cccs3)ccc2n1Cc1ccccc1 the results were FMDV inh 14.4%, HCMV antiviral -76.8*, Vaccinia Venus 0.9% and Vaccinia mCherry 1.0%.
For CCOC(=O)CNC(=O)CSc1nnc(NC(=O)c2ccc3c(c2)OCO3)s1 the results were FMDV inh -4.7%, HCMV antiviral 70.8, Vaccinia Venus -12.8%, Vaccinia mCherry -9.7%, Marburg entry inh inconclusive and LASV entry inh inconclusive.
Screening COc1ccc(C[C@H]2CN3C(=NC[C@@H]3C(C)C)N2C[C@H](C)NC(=O)c2ccc(C)c(Br)c2)cc1 returned FMDV inh -15.0%, HCMV antiviral -37.3, Vaccinia Venus inconclusive and Vaccinia mCherry inconclusive.

Screening data: PubChem, National Center for Advancing Translational Sciences (NCATS)
